Assay results taken from PubChem BioAssay AID1159580 (chemical genetic matrix, 2015).
Values joined by “and” are separate entries in the source; they are usually repeats but may differ in a detail not shown here. Identical values can stand only once. In all, about 5,500 compounds went through this assay and about 2,000 (36%) were called active. Inconclusive results (about 18%) are left out. No stated cut-off is given here; in the data, active means normalized growth mostly below about 0.91 (no sharp cut-off); inconclusive means no clear call, values can overlap the other calls; inactive means mostly above about 0.92. This is one part of the list.

Assay: chemical genetic growth profiling, strain panel (AID 1159580);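 further: tested at 20 µM; growth read once vehicle control cultures reached saturation at 30 °C; 1 = growth at the plate median or of vehicle wells; lower values mean less growth of the strain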
Conditions: S. cerevisiae deletion strains, growth OD

Measured: normalized growth

Cc1cc(C(C)(C)C)c(O)c(C)c1CC1=NCCN1
inactive: locus YAL013W, strain DEP1, active compounds read low 0.986 and 1.02 | locus YAL021C, strain ccr4, active compounds read low 1.01 | locus YAL026C, strain drs2, active compounds read low 1 | locus YAL030W, strain snc1, active compounds read low 1.01 | locus YAL040C, strain CLN3, active compounds read low 1.01 | locus YBL061C, strain skt5, active compounds read low 1.02 | locus YBR009C, strain hhf1, active compounds read low 1.01 | locus YBR021W, strain FUR4, active compounds read low 1 | locus YBR023C, strain chs3, active compounds read low 1.02 | locus YBR171W, strain sec66, active compounds read low 1.02 | locus YBR229C, strain ROT2, active compounds read low 1 | locus YBR231C, strain swc5, active compounds read low 0.998 | locus YBR279W, strain paf1, active compounds read low 0.993 | locus YCL011C, strain gbp2, active compounds read low 1.01 | locus YCL016C, strain dcc1, active compounds read low 1.02 | locus YCL029C, strain bik1, active compounds read low 1.02 | locus YCL061C, strain MRC1 (second series), active compounds read low 1 | locus YCL061C, strain MRC1, active compounds read low 1.01 | locus YCL069W, strain vba3, active compounds read low 1 | locus YCR088W, strain abp1, active compounds read low 1 | locus YDL005C, strain med2, active compounds read low 0.998 | locus YDL035C, strain GPR1, active compounds read low 1 | locus YDL040C, strain nat1, active compounds read low 1 | locus YDL074C, strain BRE1, active compounds read low 0.98 | locus YDL101C, strain DUN1, active compounds read low 1 | locus YDL134C, strain PPH21, active compounds read low 0.997 | locus YDL185W, strain tfp1, active compounds read low 1.01 | locus YDL192W, strain arf1, active compounds read low 1.02 | locus YDR001C, strain nth1, active compounds read low 0.993 | locus YDR069C, strain doa4, active compounds read low 1.01 | locus YDR101C, strain arx1, active compounds read low 0.993 | locus YDR137W, strain rgp1, active compounds read low 1.06 | locus YDR150W, strain NUM1, active compounds read low 1 | locus YDR159W, strain sac3, active compounds read low 0.991 | locus YDR162C, strain NBP2, active compounds read low 0.991 | locus YDR195W, strain ref2 0.99 | locus YDR297W, strain sur2, active compounds read low 1 | locus YDR318W, strain mcm21, active compounds read low 1.01 | locus YDR334W, strain swr1, active compounds read low 1.01 | locus YDR335W, strain msn5, active compounds read low 1 | locus YDR363W, strain ESC2, active compounds read low 1.01 | locus YDR388W, active compounds read low 1 | locus YDR392W, strain spt3, active compounds read low 0.954 | locus YDR502C, strain sam2, active compounds read low 1 | locus YEL003W, strain gim4, active compounds read low 0.981 | locus YEL037C, strain rad23, active compounds read low 1 | locus YEL061C, strain CIN8 (second series), active compounds read low 0.998 | locus YEL061C, strain CIN8, active compounds read low 0.997 | locus YER002W, strain NOP16, active compounds read low 0.998 | locus YER015W, strain faa2, active compounds read low 0.998 | locus YER016W, strain bim1, active compounds read low 1 | locus YER110C, active compounds read low 1.02 | locus YER111C, strain swi4, active compounds read low 1 | locus YER155C, strain BEM2 (second series), active compounds read low 0.991 | locus YER155C, strain BEM2, active compounds read low 0.996 | locus YER167W, strain BCK2, active compounds read low 0.998 | locus YFR010W, strain ubp6, active compounds read low 0.999 | locus YGL078C, strain dbp3, active compounds read low 1.01 | locus YGL086W, strain mad1, active compounds read low 1 | locus YGL167C, strain pmr1, active compounds read low 1 | locus YGL173C, strain kem1, active compounds read low 1.01 | locus YGL227W, strain vid30, active compounds read low 1 | locus YGL240W, strain doc1, active compounds read low 0.992 | locus YGL248W, strain PDE1, active compounds read low 1 | locus YGL253W, strain hxk2, active compounds read low 1.01 | locus YGR078C, strain PAC10, active compounds read low 1 and 0.998 | locus YGR135W, strain pre9, active compounds read low 1.01 | locus YGR229C, strain SMI1, active compounds read low 1.01 | locus YGR252W, strain gcn5, active compounds read low 0.967 | locus YHR013C, strain ard1, active compounds read low 1.01 | locus YHR027C, strain rpn1, active compounds read low 1.02 | locus YHR030C, strain SLT2, active compounds read low 0.998 and 0.968 | locus YHR079C, strain IRE1 (second series), active compounds read low 1.01 | locus YHR079C, strain IRE1, active compounds read low 0.977 | locus YHR094C, strain hxt1, active compounds read low 0.994 | locus YHR129C, strain ARP1, active compounds read low 1.01 | locus YHR142W, strain chs7, active compounds read low 0.997 | locus YHR200W, strain rpn10, active compounds read low 0.994 | locus YIL066C, strain RNR3, active compounds read low 1 | locus YIL073C, strain SPO22, active compounds read low 1.04 | locus YIL125W, strain kgd1, active compounds read low 1 | locus YIR030C, strain dcg1, active compounds read low 1.01 | locus YJL092W, strain hpr5, active compounds read low 1.01 | locus YJL095W, strain BCK1 (second series), active compounds read low 1.01 | locus YJL095W, strain BCK1, active compounds read low 1 and 0.981 | locus YJL115W, strain asf1, active compounds read low 1 | locus YJL129C, strain trk1, active compounds read low 0.993 | locus YJL134W, strain LCB3, active compounds read low 0.997 | locus YJL154C, strain vps35, active compounds read low 1 | locus YJL164C, strain tpk1, active compounds read low 1 | locus YJL166W, strain qcr8, active compounds read low 1.01 | locus YJL168C, strain set2, active compounds read low 1.01 | locus YJL187C, strain SWE1 (second series), active compounds read low 1 | locus YJL187C, strain SWE1, active compounds read low 1 | locus YJR043C, strain POL32, active compounds read low 0.982
